# Assay results published in PubChem BioAssay (NCATS).
# Inconclusive results are not listed. Where a call stands in place of a potency, no number is given. Active and inactive are the calls of the source. Calls follow the shape of the dose curve; as a rule, active = well fitted inhibition curve with a large enough effect; inconclusive = small, poorly fitted or top-dose-only effect; inactive = flat fitted curve, though single readings scatter.
# Tests used:
# Assay in all cases: qHTS profiling for inhibitors of Plasmodium falciparum proliferation (AID 504749); also: nearly all actives have a fitted effect of over 60% in size
# Conditions in all cases: P. falciparum in erythrocytes, SYBR Green DNA, 72 h; series mostly up to 28.7 µM
# CP203 = tested on: CP203
# Method in brief: (§1)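 Parasite proliferation within erythrocytes, 72 h exposure. Endpoint: SYBR Green I fluorescence after overnight lysis at room temperature. Controls: 0.29 uM artemisinin, DMSO.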
# CP211 = tested on: CP211
# Method in brief: as §1
# CP215 = tested on: CP215
# Method in brief: as §1
# CP217 = tested on: CP217
# Method in brief: as §1
# CP237 = tested on: CP237
# Method in brief: as §1
# CP238 = tested on: CP238
# Method in brief: as §1
# CP247 = tested on: CP247
# Method in brief: as §1
# CP250 = tested on: CP250
# Method in brief: as §1
# CP252 = tested on: CP252
# Method in brief: as §1
# CP256 = tested on: CP256
# Method in brief: as §1
# Potency is read from the fitted curve at half-maximal effect.
SMILES,Potency (CP203),Potency (CP211),Potency (CP215),Potency (CP217),Potency (CP237),Potency (CP238),Potency (CP247),Potency (CP250),Potency (CP252),Potency (CP256)
C=CCN(C1=NCCN1)c1c(Cl)cccc1Cl,inactive,inactive,inactive,inactive,inactive,inactive,inactive,inactive,inactive,inactive
CCCCCCCCCC(=O)O[C@H]1CC[C@H]2[C@@H]3CCC4=CC(=O)CC[C@]4(C)[C@H]3CC[C@]12C,inactive,inactive,inactive,inactive,inactive,inactive,inactive,inactive,inactive,inactive
CCCCCCCCOC(=O)c1ccccc1C(=O)OCCCCCCCC,inactive,inactive,inactive,inactive,inactive,inactive,inactive,inactive,inactive,inactive
O=CC=O,inactive,inactive,inactive,inactive,inactive,inactive,inactive,inactive,inactive,inactive
COC([CH2][Hg])CNC(=O)c1ccccc1OCC(=O)O (stereo not drawn),inactive,inactive,inactive,inactive,inactive,inactive,inactive,inactive,inactive,inactive
O[C@H]1[C@H]2[C@H](O)CCCN2C[C@H]1O,inactive,inactive,inactive,inactive,inactive,inactive,inactive,inactive,inactive,inactive
O=S(=O)(O)c1cc(O)ccc1O,inactive,inactive,inactive,inactive,inactive,inactive,inactive,inactive,inactive,inactive
O=C(CCl)c1ccc(Oc2ccc(C(=O)CCl)cc2)cc1,inactive,inactive,inactive,inactive,inactive,inactive,inactive,inactive,inactive,inactive
CC(=O)OO,inactive,inactive,inactive,inactive,inactive,inactive,inactive,inactive,inactive,inactive
O=P(O)(O)C(Cl)(Cl)P(=O)(O)O,inactive,inactive,inactive,inactive,inactive,inactive,inactive,inactive,inactive,inactive
CCOC(=O)c1ccccc1C(=O)OCC,inactive,inactive,inactive,inactive,inactive,inactive,inactive,inactive,inactive,inactive
O=C/C=C/c1ccccc1,inactive,inactive,inactive,inactive,inactive,inactive,inactive,inactive,inactive,inactive
O=C1CCO1,inactive,inactive,inactive,inactive,inactive,inactive,inactive,inactive,inactive,inactive
O=C(OCCN1CCCCC1)C(O)(c1ccccc1)c1ccccc1,inactive,inactive,inactive,inactive,inactive,inactive,inactive,inactive,inactive,inactive
COc1ccc(OC)c(C(O)C(C)N)c1 (stereo not drawn),inactive,inactive,inactive,inactive,inactive,inactive,inactive,inactive,inactive,inactive
Clc1ccccc1Cl,inactive,inactive,inactive,inactive,inactive,inactive,inactive,inactive,inactive,inactive
CN1C2CCC1CC(OC(c1ccccc1)c1ccc(Cl)cc1)C2 (stereo not drawn),12 µM (active),15.1 µM (active),10.7 µM (active),7.08 µM (active),11.2 µM (active),10 µM (active),10 µM (active),10 µM (active),7.94 µM (active),7.08 µM (active)
O=C1CC[C@@]2(O)C3Cc4ccc(O)c5c4C2(CCN3CC2CC2)[C@H]1O5 (stereo partly drawn),inactive,inactive,inactive,inactive,inactive,inactive,inactive,inactive,inactive,inactive
C[C@]12CCC(=O)C[C@@H]1CC[C@@H]1[C@@H]2CC[C@]2(C)[C@@H](O)CC[C@@H]12,inactive,inactive,inactive,inactive,inactive,inactive,inactive,–,inactive,inactive
CN1c2ccccc2C(NCCCCCCC(=O)O)c2ccc(Cl)cc2S1(=O)=O (stereo not drawn),inactive,inactive,inactive,inactive,inactive,inactive,inactive,inactive,inactive,inactive
CC(C)(O)C1C2OC(=O)C1C1(O)CC3OC34C(=O)OC2C14C (stereo not drawn),inactive,inactive,inactive,inactive,inactive,inactive,inactive,inactive,inactive,inactive
O=C1CN(O)C(c2ccccc2)=c2cc(Cl)ccc2=N1,inactive,inactive,inactive,inactive,inactive,inactive,inactive,inactive,inactive,inactive
CC[N+](C)(CC)CCOC(=O)C(O)(c1ccccc1)c1ccccc1,inactive,inactive,inactive,inactive,inactive,inactive,inactive,inactive,inactive,inactive
CC(C)Nc1ccc(Nc2ccccc2)cc1,8.49 µM (active),3.79 µM (active),4.26 µM (active),5.01 µM (active),7.94 µM (active),10 µM (active),4.47 µM (active),5.01 µM (active),7.08 µM (active),7.94 µM (active)
CC(=O)OC1CN2CCC1CC2 (stereo not drawn),inactive,inactive,inactive,inactive,inactive,inactive,inactive,inactive,inactive,inactive
Clc1ccc(Cl)cc1,inactive,inactive,inactive,inactive,inactive,inactive,inactive,inactive,inactive,inactive
CCC1(c2ccccc2)C(=O)NC(=O)NC1=O,inactive,inactive,inactive,inactive,inactive,inactive,inactive,inactive,inactive,inactive

SMILES,Potency (CP203),Potency (CP211),Potency (CP215),Potency (CP217),Potency (CP237),Potency (CP238),Potency (CP247),Potency (CP250),Potency (CP252),Potency (CP256)
[O]=[Cr](=[O])([OH])[O][Cr](=[O])(=[O])[OH],inactive,inactive,inactive,inactive,11.2 µM (active),inactive,inactive,inactive,inactive,inactive
c1ccc2sc(SNC3CCCCC3)nc2c1,inactive,inactive,inactive,inactive,inactive,inactive,inactive,inactive,inactive,inactive
S=C(S)N1CCNCC1,inactive,inactive,inactive,inactive,inactive,inactive,inactive,inactive,inactive,inactive
CCC(C)(S(=O)(=O)CC)S(=O)(=O)CC,inactive,inactive,inactive,inactive,inactive,inactive,inactive,–,inactive,inactive
COc1ccc2c3c1O[C@H]1C(=O)CC[C@H]4[C@@H](C2)N(C)CC[C@]314,inactive,inactive,–,inactive,inactive,inactive,inactive,inactive,inactive,inactive
N#CC(C#N)=Cc1cc(O)c(O)c(O)c1,–,13.5 µM (active),–,–,8.91 µM (active),–,8.91 µM (active),11.2 µM (active),–,–
O=c1c2ccccc2[se]n1-c1ccccc1,inactive,–,inactive,–,–,–,–,–,inactive,inactive
C[C@H]1CCC[C@H](O)CCCCCc2cc(O)cc(O)c2C(=O)O1,inactive,inactive,–,–,–,inactive,inactive,–,inactive,inactive
CCC1(c2ccccc2)C(=O)NC(=O)N(C)C1=O (stereo not drawn),inactive,inactive,–,inactive,inactive,inactive,inactive,inactive,inactive,inactive
Cc1sc2ccccc2c1CC1=NCCN1,inactive,inactive,inactive,inactive,–,inactive,inactive,inactive,inactive,inactive
COC1=CC=C2[C@H]3Cc4ccc(OC)c5c4[C@@]2(CCN3C)[C@H]1O5,inactive,inactive,inactive,inactive,–,inactive,inactive,inactive,inactive,inactive
C[C@@H](Cc1ccccc1)NCCC(c1ccccc1)c1ccccc1,–,inactive,inactive,–,inactive,inactive,–,–,inactive,–
CCN(CC)C(=O)/C(Cl)=C(\C)OP(=O)(OC)OC,–,–,–,inactive,inactive,inactive,inactive,inactive,inactive,inactive
CCCC(=O)OC(C(Cl)(Cl)Cl)P(=O)(OC)OC (stereo not drawn),inactive,–,–,inactive,inactive,inactive,inactive,inactive,inactive,–
F/C(COc1ccc2c(c1)[nH]c1ccccc12)=C1/CN2CCC1CC2,–,–,inactive,–,6.31 µM (active),11.2 µM (active),–,–,–,–
Oc1cc(Cl)c(Cl)cc1Cl,–,inactive,inactive,inactive,inactive,inactive,inactive,inactive,inactive,inactive
c1ccc(C2(N3CCCC3)CCCCC2)cc1,–,–,–,8.91 µM (active),11.2 µM (active),–,7.94 µM (active),–,–,–
CNC(=O)Oc1ccccc1C(=O)Nc1ccccc1,inactive,inactive,–,–,inactive,inactive,–,inactive,inactive,–
CCC1(c2ccccc2)C(=O)NC(=O)N(C(=O)c2ccccc2)C1=O (stereo not drawn),inactive,inactive,inactive,inactive,inactive,inactive,–,inactive,inactive,inactive
O=C(NC(=O)c1c(F)cccc1F)Nc1ccc(Cl)c(Oc2ncc(C(F)(F)F)cc2Cl)c1,inactive,inactive,–,inactive,inactive,inactive,inactive,inactive,inactive,inactive
O=C1CN=C(c2ccccc2)c2cc(Cl)ccc2N1CC1CC1,–,inactive,inactive,inactive,inactive,inactive,–,inactive,inactive,inactive
OC(c1ccccc1)(c1ccccc1)C1CN2CCC1CC2 (stereo not drawn),inactive,inactive,–,inactive,–,inactive,–,inactive,inactive,inactive
CNC(=O)OCC[N+](C)(C)C,inactive,–,inactive,inactive,inactive,inactive,inactive,inactive,inactive,inactive
CCOP(=O)(OCC)O/C(=C/Cl)c1ccc(Cl)cc1Cl,–,–,–,–,inactive,inactive,–,inactive,inactive,inactive
C[CH2][Hg][S]c1ccccc1C(=O)O,–,4.26 µM (active),1.51 µM (active),3.98 µM (active),1.26 µM (active),3.55 µM (active),3.16 µM (active),3.55 µM (active),3.16 µM (active),3.16 µM (active)
O=c1[nH]c(=O)n(Cl)c(=O)n1Cl,inactive,inactive,–,inactive,inactive,inactive,inactive,inactive,inactive,inactive
